The values below come from PubChem BioAssay (NCI).

Molecules are shown by their SMILES. This is part of a sample that, as a whole, favours compounds with a hit. Of some 83,000 tested, about 20% had one in any assay.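 Method: cells in 96-well plates; compound added at one concentration; 48 h incubation; percent growth measured; values under 10 scored active.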 Values without a mark were called inactive. Active and inactive are the calls of the source.

Among the test systems are SK-MEL-2 melanoma; EKVX NSCLC; SN12C renal; UO-31 renal; TK-10 renal; ACHN renal; A498 renal; CCRF-CEM leukemia; MOLT-4 leukemia; SR leukemia; RPMI-8226 leukemia; OVCAR-8 ovarian; OVCAR-5 ovarian; OVCAR-4 ovarian; SK-OV-3 ovarian; IGROV1 ovarian; OVCAR-3 ovarian; HS 578T breast; NCI/ADR-RES ovarian.
Common to all, as to assay: NCI-60 one-dose screen, 48 h (100 = growth as untreated, 0 = no growth, -100 = all killed)
Common to all, as to details: 10 µM unless noted

`CCCCCn1ncc(-c2c(O)c(O)cc3c(O)c(-c4c(C)cc5c(-c6cnn(CCCCC)n6)c(O)c(O)cc5c4O)c(C)cc23)n1`: the growth was 3.71% (active) in the test on SK-MEL-2 melanoma; 9.87% (active) in the test on EKVX NSCLC; 18.6% with SN12C renal; -49.5% (active) in the test with UO-31 renal; 10.2% in the test on TK-10 renal; 6.56% (active) with ACHN renal. Also, the growth in the test with A498 renal is 53%; with CCRF-CEM leukemia, 1.09% (active); in the test on MOLT-4 leukemia it was 6.44% (active); in the test on SR leukemia, -29.1% (active); in the test on RPMI-8226 leukemia, 0.346% (active); in the test on OVCAR-8 ovarian, 8.04% (active). Moreover, the growth in the test with OVCAR-5 ovarian was 32.3%; in the test with OVCAR-4 ovarian, 34.6%; with SK-OV-3 ovarian, -0.985% (active); with IGROV1 ovarian, 13.2%; with OVCAR-3 ovarian, 8.42% (active); in the test on HS 578T breast it was 31%. In addition, the growth in the test with NCI/ADR-RES ovarian is 2.37% (active).

In the case of `O=C(O)c1ccccc1C(=O)c1ccc(I)cc1`, the growth in the test with SK-MEL-2 melanoma is 91.2%; with EKVX NSCLC, 97.5%; in the test with SN12C renal it was 104%; with UO-31 renal, 99.4%; in the test with TK-10 renal, 95.6%; in the test on ACHN renal it was 104%. The growth was 115% with A498 renal; 99.9% with CCRF-CEM leukemia; 94.3% in the test on MOLT-4 leukemia; 101% with SR leukemia; 97.7% with RPMI-8226 leukemia; 107% with OVCAR-8 ovarian. Moreover, the growth in the test with OVCAR-5 ovarian is 107%; with OVCAR-4 ovarian, 109%; in the test on SK-OV-3 ovarian, 96.4%; with IGROV1 ovarian, 98.4%; in the test with OVCAR-3 ovarian, 107%; with HS 578T breast it was 104%. The growth in the test on NCI/ADR-RES ovarian is 97.5%.

In the case of `COc1ccccc1S(=O)(=O)Nc1ccc2c3c(cc(-c4cnn(C)c4)nc13)C(=O)N2C`, the growth in the test on SK-MEL-2 melanoma was 46.9%; in the test with EKVX NSCLC, 40.2%; in the test on SN12C renal, 52.2%; with UO-31 renal it was 23.7%; in the test with TK-10 renal, 13%; in the test on ACHN renal, 37.5%. Besides, the growth in the test on A498 renal was 26.8%; in the test with CCRF-CEM leukemia, 55.5%; in the test with MOLT-4 leukemia it was 44.7%; with SR leukemia, 46.1%; with RPMI-8226 leukemia, -4.77% (active); with OVCAR-8 ovarian it was 47.1%. Besides, the growth in the test with OVCAR-5 ovarian was 54.1%; in the test with OVCAR-4 ovarian it was 51%; in the test on SK-OV-3 ovarian, 14.8%; in the test with IGROV1 ovarian it was 18.4%; in the test on OVCAR-3 ovarian, 34.1%; with HS 578T breast it was 23.8%. Further, the growth in the test on NCI/ADR-RES ovarian is 35.9%.

Turning to `COc1ccc(SC2c3ccc(O)cc3Oc3nc(N)c(C#N)c(N)c32)cc1` (configuration not stated), the growth in the test with SK-MEL-2 melanoma was 98.1%; in the test with EKVX NSCLC, 79%; in the test with SN12C renal, 54.3%; with UO-31 renal it was 71.1%; with TK-10 renal, 73%; with ACHN renal, 97.7%. The growth was 84.7% with A498 renal; 31.8% with CCRF-CEM leukemia; 67.7% with MOLT-4 leukemia; 59.9% in the test on SR leukemia; 96.7% in the test on RPMI-8226 leukemia; 98% with OVCAR-8 ovarian. For the same compound, the growth was 129% in the test with OVCAR-5 ovarian; 92.9% in the test with OVCAR-4 ovarian; 120% with SK-OV-3 ovarian; 74.3% with IGROV1 ovarian; 88.1% in the test on OVCAR-3 ovarian; 94.4% in the test on HS 578T breast. For the same compound, the growth in the test on NCI/ADR-RES ovarian is 98.8%.

As for `Cc1cn(-c2nc3c(c(NCc4ccccc4)n2)COCC3)c2cccc(C(N)=O)c12`, the growth in the test with SK-MEL-2 melanoma is 38.1% [0.5 µM]; in the test with EKVX NSCLC, 85.9% [0.5 µM]; with SN12C renal it was 30.8% [0.5 µM]; with UO-31 renal, 55% [0.5 µM]; in the test with TK-10 renal it was 83.2% [0.5 µM]; in the test on ACHN renal, 39.5% [0.5 µM]. Further, the growth is 85.1% [0.5 µM] with A498 renal; 49.1% [0.5 µM] with CCRF-CEM leukemia; 60.6% [0.5 µM] in the test with MOLT-4 leukemia; 50.8% [0.5 µM] in the test with SR leukemia; -15.3% [0.5 µM] (active) in the test with RPMI-8226 leukemia; 58.1% [0.5 µM] in the test with OVCAR-8 ovarian. For the same compound, the growth with OVCAR-5 ovarian is 70.8% [0.5 µM]; in the test with OVCAR-4 ovarian, 58.8% [0.5 µM]; in the test with SK-OV-3 ovarian, 111% [0.5 µM]; in the test with IGROV1 ovarian, 82.3% [0.5 µM]; in the test with OVCAR-3 ovarian, 91.5% [0.5 µM]; in the test with HS 578T breast, 83.5% [0.5 µM]. For the same compound, the growth in the test with NCI/ADR-RES ovarian was 86% [0.5 µM].

For the compound `C=C1C(=O)O[C@H]2[C@H]1CC/C(COC(=O)c1ccccc1)=C\CC[C@@]1(C)O[C@@H]21`, the growth in the test on SK-MEL-2 melanoma is 15%; with EKVX NSCLC, 11.5%; in the test with SN12C renal it was -22.4% (active); with UO-31 renal, -95.7% (active); in the test on TK-10 renal it was -0.228% (active); in the test with ACHN renal it was -83.7% (active). Besides, the growth in the test with A498 renal is 99.4%; in the test with CCRF-CEM leukemia, -26% (active); in the test on MOLT-4 leukemia, -22.2% (active); in the test on SR leukemia, -14.1% (active); with RPMI-8226 leukemia it was -36.4% (active); in the test with OVCAR-8 ovarian it was -34.3% (active). Also, the growth in the test with OVCAR-5 ovarian is 2.5% (active); with OVCAR-4 ovarian, 5.21% (active); with SK-OV-3 ovarian it was 95.4%; with IGROV1 ovarian, -24.9% (active); in the test on OVCAR-3 ovarian, -44.5% (active); with HS 578T breast it was 44%. Moreover, the growth in the test on NCI/ADR-RES ovarian was 36.2%.

Turning to `CCOc1cccc(Nc2nc(N)nc3[nH]c4ccc(O)cc4c23)c1`, the growth was 90.2% in the test with SK-MEL-2 melanoma; 27.8% in the test with EKVX NSCLC; 54.1% with SN12C renal; 36.4% in the test on UO-31 renal; 27.2% in the test with TK-10 renal; 40.8% with ACHN renal. Further, the growth in the test on A498 renal is 51%; with CCRF-CEM leukemia it was 61.7%; in the test on MOLT-4 leukemia, 53.9%; in the test with SR leukemia, 65.7%; with RPMI-8226 leukemia, 42.4%; with OVCAR-8 ovarian, 77.6%. For the same compound, the growth in the test with OVCAR-5 ovarian is 63.1%; in the test on OVCAR-4 ovarian, 66.3%; with SK-OV-3 ovarian, 55.9%; with IGROV1 ovarian, 16.7%; in the test on OVCAR-3 ovarian, 58.5%; in the test with HS 578T breast it was 58.5%. For the same compound, the growth in the test on NCI/ADR-RES ovarian was 80.4%.

`COc1ccc(/C(=C/c2cc(OC)c(OC)c(OC)c2)[N+](=O)[O-])cc1`: the growth with SK-MEL-2 melanoma was -13.2% (active); in the test on EKVX NSCLC it was 27.9%; with SN12C renal it was 5.64% (active); with UO-31 renal, -69.1% (active); in the test on TK-10 renal, -1.67% (active); with ACHN renal it was -74% (active). The growth in the test with A498 renal was 87.4%; in the test with CCRF-CEM leukemia it was -7.93% (active); in the test on MOLT-4 leukemia, 0.326% (active); in the test on SR leukemia, -11.2% (active); in the test on RPMI-8226 leukemia, -18.6% (active); in the test on OVCAR-8 ovarian, 13.4%. The growth in the test on OVCAR-5 ovarian was 98.6%; in the test on OVCAR-4 ovarian, 37.3%; with SK-OV-3 ovarian, 91%; with IGROV1 ovarian, -4.79% (active); in the test with OVCAR-3 ovarian it was -54.3% (active); with HS 578T breast, 97.9%. In addition, the growth with NCI/ADR-RES ovarian is 33.8%.
